Results reported in paper PMC7862700, “An all-to-all approach to the identification of sequence-specific readers for epigenetic DNA modifications on cytosine”.

Molecular target: T1, FLI1 (Homo sapiens, UniProt Q01543 1-452)
T1 sequence: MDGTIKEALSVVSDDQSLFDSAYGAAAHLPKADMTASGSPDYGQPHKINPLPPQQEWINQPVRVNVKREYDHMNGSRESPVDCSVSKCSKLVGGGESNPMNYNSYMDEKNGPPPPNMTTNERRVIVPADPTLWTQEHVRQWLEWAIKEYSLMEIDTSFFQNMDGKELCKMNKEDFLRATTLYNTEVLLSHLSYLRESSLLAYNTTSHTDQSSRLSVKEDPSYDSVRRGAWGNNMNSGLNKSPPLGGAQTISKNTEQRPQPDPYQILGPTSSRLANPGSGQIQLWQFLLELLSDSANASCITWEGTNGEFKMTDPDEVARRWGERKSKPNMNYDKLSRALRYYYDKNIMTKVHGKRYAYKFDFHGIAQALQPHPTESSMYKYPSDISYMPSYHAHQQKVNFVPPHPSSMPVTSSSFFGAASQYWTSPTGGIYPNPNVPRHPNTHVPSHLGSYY
Assay: DAPPL (digital affinity profiling via proximity ligation, sequencing); 10 mM Tris-HCl pH 7.5, 50 mM NaCl, 1 mM DTT, 4% glycerol, room temperature, 30 min; GST-TFs on glutathione beads, 16-mer random dsDNA library, 0.1% formaldehyde crosslink after washing; high values mean tight binding
Settings: protein: recombinant; tags: N-terminal GST; dsDNA, one strand shown
How it was run: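 Human transcription factors fused to GST were expressed in yeast, captured on glutathione beads, given DNA barcodes and pooled with a GST-only negative control. Pools were incubated with 200 nmole of a 16-mer random double-stranded DNA library in Tris/NaCl/DTT/glycerol buffer at room temperature for 30 min. They were then washed, crosslinked with 0.1% formaldehyde, proximity-ligated (BsaI/T4 ligase, 1 h, 37 °C), PCR-amplified and sequenced on an Illumina NextSeq500. Binding signal is each 6-mer's read frequency for a factor divided by its frequency for the GST control.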

## TAAGTC
  binding signal: 1 fold enrichment (6-mer frequency, TF over GST control)
